# From PubChem BioAssay
# Active and inactive are the calls of the source. No rule for the calls is given here.
# Target: Pantothenate synthetase (Mycobacterium tuberculosis (strain ATCC 25618 / H37Rv)) (UniProt P9WIL5)
# Test: Recombinant Mtb pantothenate synthetase (PanC) inhibitors, coupled enzyme, confirmatory (AID 375);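 also: 0% = full reaction with vehicle and 100% = no enzyme background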
# Settings: coupled enzyme assay; at 10 µM, hits give high values
# Chain of Pantothenate synthetase (Mycobacterium tuberculosis (strain ATCC 25618 / H37Rv)) (P9WIL5 whole entry, looked up): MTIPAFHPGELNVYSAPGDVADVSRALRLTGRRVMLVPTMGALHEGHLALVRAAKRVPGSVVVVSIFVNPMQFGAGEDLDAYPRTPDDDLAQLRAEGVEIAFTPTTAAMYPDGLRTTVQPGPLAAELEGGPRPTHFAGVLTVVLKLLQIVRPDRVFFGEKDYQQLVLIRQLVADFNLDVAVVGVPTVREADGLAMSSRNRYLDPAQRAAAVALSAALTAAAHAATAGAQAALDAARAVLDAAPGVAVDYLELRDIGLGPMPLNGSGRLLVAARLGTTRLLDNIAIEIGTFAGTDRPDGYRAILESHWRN
row,SMILES,inhibition
1,CCOC(=O)NC1(NCc2ccccc2)Oc2ccccc2O1,0% (inactive)
2,CO/C([O-])=N/c1c[n+](-c2ccc(C)cc2)no1,0% (inactive)
3,c1ccc(-c2oc3ncnc(NCCN4CCOCC4)c3c2-c2ccccc2)cc1,4% (inactive)
4,CCOC(=O)c1ccc(NC(=O)CSc2ncccn2)cc1,6% (inactive)
5,Cc1ccsc1C1C2=C(CCCC2=O)Nc2ncnn21 (centres undefined),0% (inactive)
6,CCOc1ccccc1NC(=O)CCN1CCN(S(=O)(=O)c2ccc(Br)cc2)CC1,0% (inactive)
7,CC(C(=O)N1CC2(C)CC1CC(C)(C)C2)N1C(=O)c2ccccc2C1=O (centres undefined),8% (inactive)
8,O=C(OCC(=O)N1CCCC1)c1ccccc1OCc1ccccc1,0% (inactive)
9,CCOc1ccccc1CN(Cc1ccco1)S(=O)(=O)c1ccc(-n2cnnn2)c(OC)c1,8% (inactive)
10,COC(=O)c1cc2oc(C)cc2n1CC(=O)N(C)c1ccccc1,0% (inactive)
11,COc1cccc(-n2c(SCC(=O)N3CCCC3)nc3c([nH]c4ccccc43)c2=O)c1,0% (inactive)
12,COc1cccc(C2=Nn3c(nnc3-c3ccccc3O)SC2)c1,1% (inactive)
13,O=C(NCc1ccco1)Nc1ccc2nsnc2c1,6% (inactive)
14,C[C@]12C=CC(=O)C=C1CC[C@H]1[C@@H]3C[C@@H](O)[C@](O)(C(=O)CO)[C@@]3(C)C[C@H](O)[C@@]12F,0% (inactive)
15,O=C(NCC1COCCO1)C1CCN(S(=O)(=O)c2ccccc2)CC1 (centres undefined),3% (inactive)
16,Cc1cc(=O)n2nc(N3CCCC(C(=O)N4CCc5ccccc54)C3)sc2n1 (centres undefined),4% (inactive)
17,Cn1c(=O)cc(OCC(=O)NCCCN2CCN(Cc3ccccc3)CC2)c2ccccc21,0% (inactive)
18,CCOc1ccc(S(=O)(=O)NCC2CCCO2)c2cccnc12 (centres undefined),0% (inactive)
19,CC(=O)Nc1ccc(NS(=O)(=O)C(F)(F)F)cc1,0% (inactive)
20,O=C(O)c1c[nH]c2ccc(S(=O)(=O)N3CCN(c4ccc(F)cc4)CC3)cc2c1=O,0% (inactive)

row,SMILES,inhibition
1,CCOc1ccc(OCC)c(NC(=O)C2CCN(S(=O)(=O)c3cnc[nH]3)CC2)c1,4% (inactive)
2,Cc1ccc(-n2c3c(cc(C(=O)NCCCN4CCOCC4)c2=O)C(=O)CC(C)(C)C3)cc1,0% (inactive)
3,CCOC(=O)c1cc2c(=O)n3ccccc3nc2n(Cc2ccccc2)c1=N,0% (inactive)
4,O=C(Nc1cccc2c1CCCC2)C1CCN(c2nnnn2-c2ccccc2)CC1,5% (inactive)
5,CN(C(=O)c1ccccn1)c1nnc(-c2cccnc2)s1,6% (inactive)
6,COc1cc(OC)c(OC)cc1CN(C)CCc1ccccn1,3% (inactive)
7,O=C(C1=C(O)C(=O)N(Cc2ccccc2)C1c1ccncc1)c1ccco1 (centres undefined),0% (inactive)
8,CCc1nnc2c3cnn(-c4ccccc4)c3ncn12,0% (inactive)
9,COc1ccc(C2=NOC(C(=O)Nc3cc(Br)ccc3O)C2)cc1OC (centres undefined),3% (inactive)
10,O=C(Nc1ccc(N2C(=O)C3C4C=CC(C4)C3C2=O)cc1)Nc1cccnc1 (centres undefined),0% (inactive)
11,CC(=O)NS(=O)(=O)c1ccc(NC(=O)c2ccccc2F)cc1,0% (inactive)
12,O=C1C2CC=C(Cl)CC2C(=O)N1c1ncn[nH]1 (centres undefined),0% (inactive)
13,CCOCCCNC(=O)C1CCC(CNS(=O)(=O)c2cccc3nsnc23)CC1 (centres undefined),1% (inactive)
14,CC(=O)NCc1cccc(CNC(C)=O)n1,11% (inactive)
15,O=C(Nc1ccc(S(=O)(=O)NCCc2ccccc2)cc1)c1ccc(Br)o1,3% (inactive)
16,CCOC(=O)/C=C1\CC(=O)Nc2nonc2N1,4% (inactive)
17,COc1ccc(NC(=O)c2ccco2)cc1NC(=O)c1cccs1,0% (inactive)
18,Cc1cc(C)c2c(n1)nn1c(N3CCN(c4cccc(Cl)c4)CC3)cc(C)nc21,5% (inactive)
19,COc1ccc2c(=O)c3c(=O)n(Cc4ccco4)c(-c4cc(OC)c(OC)c(OC)c4)nc3oc2c1,5% (inactive)
